Consider 35 compounds from PubChem BioAssay (NCATS).

Values joined by “and” are separate entries in the source; they are usually repeats but may differ in a detail not shown here. Equal values may be shown once. Inconclusive results are not listed. Active and inactive are the calls of the source. Unless noted, the call rests on the fitted dose curve; in most records, active means well fitted curve in the direction sought with a large enough effect; inconclusive means small, poorly fitted or top-dose-only effect, or another doubt; inactive means no such curve, though single readings can be large; an effect the other way counts as inactive or inconclusive.

The nature of assay [1]: qHTS for Inhibitors of Cell Surface uPA Generation: Validation Assay (AID 493164). Further: 0% is about no effect. In outline:
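RAW 264.7 cells (4000/well) were plated overnight, then exposed for 18 h at 37 C, 5% CO2 to compounds in a 7-point 1:5 titration (2.45 nM–38.3 uM final). Intracellular ATP was read by ATP-Lite luminescence.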
For orientation: Quantitative high-throughput screening tests each substance at several concentrations.

For assay [2], the target named is Peptidyl-prolyl cis-trans isomerase NIMA-interacting 1 (Homo sapiens) (UniProt Q13526). Nature of the assay: qHTS Validation Assay to Find Inhibitors of Pin1 (AID 504536; active means well fitted inhibition curve with a large enough effect in the polarisation, with a control signal flat, not every such curve was filed as active; the % refers to the polarisation; further: potency means the concentration at half of the fitted maximal effect). The method in brief:
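Fluorescence polarization competition: compounds (titration) displace HiFluor-488-labeled Pin1-1b peptide from Pin1 (0.3 uM final) in pH 7.5 HEPES buffer with DTT, 10 min at room temperature; %Activity normalized to no-enzyme wells, curves fitted.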

The target of assay [3] is Phosphoglycerate kinase, glycosomal (Trypanosoma brucei brucei) (UniProt P07378). Nature of the assay: qHTS Validation Assay to Find Inhibitors of Phosphoglycerate Kinase (AID 504547). Further: potency means the concentration at half of the fitted maximal effect. In outline:
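Inhibition of the enzyme is judged by a Kinase-Glo Plus luminescent signal following a one-hour incubation at room temperature. Because 1,3-BPG is unstable, it is made in situ by GAPDH at 100nM final; no-PGK wells define the baseline.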

Assay [4] concerns the target phosphoglycerate mutase (Leishmania major) (UniProt Q4Q090). Nature of the assay: qHTS Validation Assay to Find Inhibitors of Phosphoglycerate Mutase (AID 504548). Further: series mostly up to about 58 µM; on the % scale 0 is the no-effect control and ±100 the full control effect. In outline: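 Lm PGAM at 1.25 nM final with substrate in 100 mM TEA pH 7.6, 5 mM MgCl2, 0.01% Tween-20; 45 min at room temperature. Kinase-GloPlus added, 10 min, end-point luminescence read.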
A short description of assay [5]: Inducers of the Endoplasmic Reticulum Stress Response (ERSR) in human glioma: Validation (AID 504836). Further: 0% is about no effect. In outline:
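ERSR induction read as luciferase luminescence (Bright-Glo, 10 min at room temperature) in stably transfected human U87-MG glioma cells exposed to compounds for 16 h, using GRP78 as sensor.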

Assay [6] has as its target Ubiquitin carboxyl-terminal hydrolase 1 (Homo sapiens) (UniProt O94782). Nature of the assay: Inhibitors of USP1/UAF1: Pilot qHTS (AID 504865).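 Further: rhodamine fluorescence freed from ubiquitin-rhodamine substrate followed over time; top concentration of the series differs between compounds; on the % scale 0 is the no-effect control and ±100 the full control effect; nearly all actives have a fitted effect of over 35% in size.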 The method in brief: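 Deubiquitinase activity followed as kinetic rhodamine fluorescence release from 150 nM Ub-Rho. 1 nM USP1/UAF1 with compound, after 15 min room-temperature preincubation, in HEPES pH 7.8 buffer containing TCEP, EDTA, BSA and Tween-20.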

Assay [7] in a line: qHTS for Inhibitors of ATXN expression: Validation of Cytotoxic Assay (AID 588349). Further: potency means the concentration at half of the fitted maximal effect. In outline: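 Read-out: ATP-based luminescence (CellTiter Glo) reflecting viability of HEK293 cells after 72 hr incubation at 37 degrees C with a concentration series of each compound.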
Assay [8] can be described thus: qHTS for Inhibitors of ATXN expression: Validation (AID 588378). Further: nearly all actives have a fitted effect of over 75% in size. Further: potency means the concentration at half of the fitted maximal effect. The method in brief: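 Luciferase luminescence (Bright-Glo) from an ATXN2-FFLuc HEK293 line after 24 h compound exposure at 37 °C, preceded by a CellTiter-Fluor fluorescence viability read. Serial dilutions of a reference ATXN2 inhibitor and a luciferase inhibitor served as controls.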
The target in assay [9] is Thyrotropin-releasing hormone receptor (Homo sapiens) (UniProt P34981). Nature of the assay: qHTS for Small Molecule Agonists and Allosteric Enhancers of Human TRH Receptor: Validation Screen for Agonists (AID 493127;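 active means calcium activation more than 3 SD above the typical response in the agonist read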;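 further: intracellular calcium rise by fluo-8 fluorescence before TRH EC20 addition; 0% is about no effect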). To be noted: TRH receptor agonist cell assay; at 2 µM; stronger effect = higher value. In outline: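 Cells 2000/well, 10% FCS, 18 h 33.5C/5% CO2 → fluo-8 Ca dye, RT 30 min–1.5 h → FDSS baseline 10 × 1 s → compound added → 230 cycles (1 s/cycle) agonist mode. TRH controls.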

Assay [10] in a line: Nrf2 qHTS screen for inhibitors: Validation (AID 493153; active means well fitted inhibition curve with a large enough effect in the main read-out, with a control signal flat, not every such curve was filed as active). Conditions: Potency: luciferase luminescence; viability change: measured here: cytotoxicity max response. The method in brief:
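Luminescence from an ARE-firefly luciferase reporter in A549 cells gives Nrf2 inhibition; an earlier CellTiter-Fluor fluorescent read flags cytotoxicity. Cells in 5% FBS OPTI-MEM received compound dilution series for 18-24 h at 37°C.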

In assay [11] the target is Galactokinase (Homo sapiens) (UniProt P51570). The experiment in a line: qHTS Validation Assay for Inhibitors of Human Galactokinase (GALK) (AID 493189). Further: 0% is about no effect. In outline:
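Inhibition was measured as remaining ATP, detected by luciferase luminescence after a 1 h room-temperature reaction. Final conditions: 5 nM GALK, 100 uM galactose, 35 uM ATP, pH 8.0 HEPES buffer.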

Assay [12] is described as follows: Validation screen for small molecules that induce DNA re-replication in SW480 colon adenocarcinoma cells (AID 504364). Further: potency means the concentration at half of the fitted maximal effect. In outline: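 250 cells/well; compound pinned in; 48 hr, 37 C, 5% CO2; Hoechst added, 40 min; nuclear fluorescence imaged, 405 ex / 500-530 em; re-replication scored as increase in high-intensity nuclei.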
The target of assay [13] is DNA dC->dU-editing enzyme APOBEC-3G (Homo sapiens) (UniProt Q9HC16). The experiment in a line: qHTS for inhibitors of Vif-A3G interactions: Validation (AID 588379). Further: 0% is about no effect. In outline: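 HeLa cells stably expressing Vif and A3G-eYFP, 700 cells/well, incubated overnight at 37 deg C, then exposed to compound overnight at 37 deg C. Inhibition of Vif-mediated degradation read as increased yellow fluorescence (Ex 488/Em 500-530) by laser-scanning cytometry.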

Assay [14] addresses Estrogen receptor (Homo sapiens) (UniProt P03372). Nature of the assay: qHTS assay for small molecule antagonists of estrogen receptor alpha signaling (AID 588513; active means well fitted curve in the direction sought with a large enough effect in the signal ratio, with a control signal flat, not every such curve was filed as active; the % refers to the signal ratio; further: on the % scale 0 is the no-effect control and ±100 the full control effect). In outline:
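Antagonist mode: inhibition of 0.5 nM 17-beta-estradiol-driven beta-lactamase reporter in HEK 293 ER-alpha-UAS-bla cells, 18 h at 37C, CCF4 readout after 2 h at RT. Normalised to estradiol and DMSO; titration fitted to Hill.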

Assay [15] addresses Bile acid receptor (Homo sapiens) (UniProt Q96RI1). Nature of the assay: qHTS assay for small molecule agonists of farnesoid X receptor signaling (AID 588527; calls by dose curve;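 further: series mostly up to about 77 µM; 0% = vehicle basal and 100% = reference agonist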). Conditions: HEK293T FXR-UAS-bla, beta-lactamase ratio, 16 h; stronger effect = higher value. The method in brief: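 FXR-UAS-bla HEK293T cells (10% dialyzed FBS) preincubated 5-7 h at 37 C, then compounds at up to 92 uM for 16 h at 37 C. CCF4 beta-lactamase read-out after 2 h RT. Normalized to chenodeoxycholic acid (100 uM) and DMSO; Hill fit gave EC50 and efficacy.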

Assay [16] has as its target Glucocorticoid receptor (Homo sapiens) (UniProt P04150). The experiment in a line: qHTS assay for small molecule agonists of glucocorticoid receptor signaling (AID 588532; active means well fitted curve in the direction sought with a large enough effect in the signal ratio, with a control signal flat; the % refers to the signal ratio;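 further: 100% = dexamethasone at 0.1 µM and 0% = DMSO only wells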). To be noted: HeLa MMTV-bla, beta-lactamase ratio, agonist, 18 h; stronger effect = higher value; percent of dexamethasone control, DMSO zero. In outline:
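Using MMTV-bla HeLa cells in medium with 1% stripped FBS and 25 mM HEPES, compounds were titrated and incubated overnight-length (18 h). Beta-lactamase cleavage of CCF4 was quantified by dual-emission fluorescence.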

Sequence of Thyrotropin-releasing hormone receptor (Homo sapiens) (P34981 whole entry, looked up): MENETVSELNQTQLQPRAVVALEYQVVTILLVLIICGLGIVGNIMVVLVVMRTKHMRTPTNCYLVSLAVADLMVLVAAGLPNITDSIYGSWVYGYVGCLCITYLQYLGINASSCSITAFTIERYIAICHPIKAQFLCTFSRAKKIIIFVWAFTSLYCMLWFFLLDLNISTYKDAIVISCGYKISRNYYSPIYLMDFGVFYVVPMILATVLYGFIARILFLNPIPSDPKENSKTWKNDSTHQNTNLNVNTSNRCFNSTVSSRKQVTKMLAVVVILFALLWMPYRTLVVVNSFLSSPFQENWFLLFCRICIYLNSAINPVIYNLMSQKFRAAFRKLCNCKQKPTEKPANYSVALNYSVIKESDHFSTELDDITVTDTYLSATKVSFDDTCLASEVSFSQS
Sequence of Phosphoglycerate kinase, glycosomal (Trypanosoma brucei brucei) (P07378 whole entry, looked up): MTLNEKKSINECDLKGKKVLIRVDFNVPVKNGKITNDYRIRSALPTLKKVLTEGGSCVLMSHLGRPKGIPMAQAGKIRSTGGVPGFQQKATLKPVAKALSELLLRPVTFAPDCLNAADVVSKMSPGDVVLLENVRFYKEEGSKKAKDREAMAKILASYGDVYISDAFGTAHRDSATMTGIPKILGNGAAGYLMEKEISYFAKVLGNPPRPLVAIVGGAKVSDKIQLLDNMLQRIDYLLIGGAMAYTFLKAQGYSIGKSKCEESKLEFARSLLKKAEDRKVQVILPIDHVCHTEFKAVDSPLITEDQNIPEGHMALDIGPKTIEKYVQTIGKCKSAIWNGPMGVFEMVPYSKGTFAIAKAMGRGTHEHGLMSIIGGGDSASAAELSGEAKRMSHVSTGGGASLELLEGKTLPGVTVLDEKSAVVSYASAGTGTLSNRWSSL
Sequence of Ubiquitin carboxyl-terminal hydrolase 1 (Homo sapiens) (O94782 whole entry, looked up): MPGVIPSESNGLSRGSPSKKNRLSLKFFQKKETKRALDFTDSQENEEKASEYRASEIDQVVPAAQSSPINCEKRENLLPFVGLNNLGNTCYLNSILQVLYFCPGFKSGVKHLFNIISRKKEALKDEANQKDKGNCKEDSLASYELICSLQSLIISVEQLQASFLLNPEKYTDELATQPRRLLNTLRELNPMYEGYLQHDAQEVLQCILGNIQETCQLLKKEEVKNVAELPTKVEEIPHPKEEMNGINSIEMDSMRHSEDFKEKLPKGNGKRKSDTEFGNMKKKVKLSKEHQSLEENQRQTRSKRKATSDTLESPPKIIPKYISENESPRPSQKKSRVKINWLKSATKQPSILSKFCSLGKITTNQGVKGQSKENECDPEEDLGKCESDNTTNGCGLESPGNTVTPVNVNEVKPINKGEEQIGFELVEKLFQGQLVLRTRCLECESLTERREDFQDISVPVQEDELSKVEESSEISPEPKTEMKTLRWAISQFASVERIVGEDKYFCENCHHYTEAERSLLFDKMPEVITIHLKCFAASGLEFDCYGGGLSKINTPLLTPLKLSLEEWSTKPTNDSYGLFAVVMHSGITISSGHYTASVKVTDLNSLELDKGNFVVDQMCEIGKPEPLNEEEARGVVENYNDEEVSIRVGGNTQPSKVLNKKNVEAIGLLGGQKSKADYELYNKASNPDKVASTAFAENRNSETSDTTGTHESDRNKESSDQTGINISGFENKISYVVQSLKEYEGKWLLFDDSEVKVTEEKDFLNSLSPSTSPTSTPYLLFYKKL
Sequence of Galactokinase (Homo sapiens) (P51570 whole entry, looked up): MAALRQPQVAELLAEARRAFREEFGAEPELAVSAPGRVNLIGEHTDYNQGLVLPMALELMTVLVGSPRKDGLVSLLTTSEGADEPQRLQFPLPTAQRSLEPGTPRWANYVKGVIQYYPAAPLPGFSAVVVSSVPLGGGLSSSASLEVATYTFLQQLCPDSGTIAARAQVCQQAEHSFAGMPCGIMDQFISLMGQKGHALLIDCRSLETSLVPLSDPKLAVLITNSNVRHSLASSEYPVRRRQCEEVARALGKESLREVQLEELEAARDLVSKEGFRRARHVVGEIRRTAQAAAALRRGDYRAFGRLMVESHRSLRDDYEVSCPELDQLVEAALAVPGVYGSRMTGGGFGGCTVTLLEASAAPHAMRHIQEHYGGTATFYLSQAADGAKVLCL
Sequence of phosphoglycerate mutase (Leishmania major) (Q4Q090 1-553): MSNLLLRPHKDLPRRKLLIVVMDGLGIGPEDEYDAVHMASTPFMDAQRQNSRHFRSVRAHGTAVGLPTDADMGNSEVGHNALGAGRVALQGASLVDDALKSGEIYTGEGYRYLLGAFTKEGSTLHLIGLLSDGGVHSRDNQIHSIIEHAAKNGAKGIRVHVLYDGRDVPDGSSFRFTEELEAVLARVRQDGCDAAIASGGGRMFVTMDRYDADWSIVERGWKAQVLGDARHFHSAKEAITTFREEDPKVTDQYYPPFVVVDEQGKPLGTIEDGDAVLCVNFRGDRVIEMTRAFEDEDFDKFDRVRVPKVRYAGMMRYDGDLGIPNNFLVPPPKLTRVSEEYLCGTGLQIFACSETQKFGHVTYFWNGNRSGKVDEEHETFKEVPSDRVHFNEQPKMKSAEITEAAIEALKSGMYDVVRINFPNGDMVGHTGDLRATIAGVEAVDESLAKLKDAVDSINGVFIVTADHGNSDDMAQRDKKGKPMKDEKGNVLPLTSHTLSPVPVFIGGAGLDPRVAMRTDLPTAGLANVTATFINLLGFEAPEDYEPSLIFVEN
Sequence of Peptidyl-prolyl cis-trans isomerase NIMA-interacting 1 (Homo sapiens) (Q13526 whole entry, looked up): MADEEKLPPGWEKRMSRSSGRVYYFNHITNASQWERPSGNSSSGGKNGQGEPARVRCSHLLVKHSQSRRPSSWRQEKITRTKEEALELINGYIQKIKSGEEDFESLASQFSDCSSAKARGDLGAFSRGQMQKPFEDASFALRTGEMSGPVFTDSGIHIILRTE
Sequence of Estrogen receptor (Homo sapiens) (P03372 whole entry, looked up): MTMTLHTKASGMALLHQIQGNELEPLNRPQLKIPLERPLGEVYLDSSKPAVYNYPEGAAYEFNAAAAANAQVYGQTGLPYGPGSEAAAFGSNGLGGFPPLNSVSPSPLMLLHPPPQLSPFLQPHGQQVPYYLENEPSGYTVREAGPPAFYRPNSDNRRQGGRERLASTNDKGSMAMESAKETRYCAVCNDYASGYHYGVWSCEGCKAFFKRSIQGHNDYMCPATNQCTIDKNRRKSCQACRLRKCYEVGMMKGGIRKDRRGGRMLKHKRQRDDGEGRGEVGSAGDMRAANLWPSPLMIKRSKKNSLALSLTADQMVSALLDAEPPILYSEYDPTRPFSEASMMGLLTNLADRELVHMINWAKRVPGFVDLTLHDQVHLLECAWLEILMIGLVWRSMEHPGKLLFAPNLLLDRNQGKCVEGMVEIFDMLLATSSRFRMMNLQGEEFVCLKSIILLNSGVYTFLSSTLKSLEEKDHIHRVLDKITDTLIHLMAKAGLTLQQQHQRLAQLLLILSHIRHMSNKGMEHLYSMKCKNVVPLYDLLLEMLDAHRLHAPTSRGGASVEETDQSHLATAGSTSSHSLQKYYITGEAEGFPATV
Sequence of Glucocorticoid receptor (Homo sapiens) (P04150 whole entry, looked up): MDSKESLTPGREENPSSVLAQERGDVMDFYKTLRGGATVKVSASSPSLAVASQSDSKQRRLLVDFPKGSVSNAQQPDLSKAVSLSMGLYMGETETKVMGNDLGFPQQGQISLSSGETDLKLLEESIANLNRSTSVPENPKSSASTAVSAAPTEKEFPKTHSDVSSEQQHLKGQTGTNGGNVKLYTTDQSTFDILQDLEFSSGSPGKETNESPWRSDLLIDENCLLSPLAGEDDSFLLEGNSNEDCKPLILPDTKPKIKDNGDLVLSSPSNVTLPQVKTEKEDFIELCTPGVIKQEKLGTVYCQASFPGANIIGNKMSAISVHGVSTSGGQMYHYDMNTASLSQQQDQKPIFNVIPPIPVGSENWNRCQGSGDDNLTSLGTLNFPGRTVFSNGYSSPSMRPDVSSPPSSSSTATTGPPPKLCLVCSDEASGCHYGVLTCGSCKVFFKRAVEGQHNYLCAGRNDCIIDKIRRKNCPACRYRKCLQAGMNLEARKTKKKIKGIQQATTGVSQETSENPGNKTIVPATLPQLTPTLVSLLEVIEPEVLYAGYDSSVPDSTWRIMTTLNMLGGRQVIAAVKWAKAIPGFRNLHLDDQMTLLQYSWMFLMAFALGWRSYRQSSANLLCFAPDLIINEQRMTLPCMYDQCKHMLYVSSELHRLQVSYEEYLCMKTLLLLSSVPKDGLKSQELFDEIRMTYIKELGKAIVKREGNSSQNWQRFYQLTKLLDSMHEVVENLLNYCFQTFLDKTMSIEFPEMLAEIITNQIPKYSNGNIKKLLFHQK
Sequence of DNA dC->dU-editing enzyme APOBEC-3G (Homo sapiens) (Q9HC16 whole entry, looked up): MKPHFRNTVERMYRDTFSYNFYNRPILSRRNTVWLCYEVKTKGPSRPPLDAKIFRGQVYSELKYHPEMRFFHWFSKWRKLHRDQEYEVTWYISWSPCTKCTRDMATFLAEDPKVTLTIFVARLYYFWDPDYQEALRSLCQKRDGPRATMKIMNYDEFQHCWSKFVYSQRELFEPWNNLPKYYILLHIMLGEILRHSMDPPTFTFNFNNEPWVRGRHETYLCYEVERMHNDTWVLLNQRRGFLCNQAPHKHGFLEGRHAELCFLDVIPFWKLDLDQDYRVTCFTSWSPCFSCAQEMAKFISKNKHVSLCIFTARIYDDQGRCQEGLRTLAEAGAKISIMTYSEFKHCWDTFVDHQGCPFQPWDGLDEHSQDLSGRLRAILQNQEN
Sequence of Bile acid receptor (Homo sapiens) (Q96RI1 whole entry, looked up): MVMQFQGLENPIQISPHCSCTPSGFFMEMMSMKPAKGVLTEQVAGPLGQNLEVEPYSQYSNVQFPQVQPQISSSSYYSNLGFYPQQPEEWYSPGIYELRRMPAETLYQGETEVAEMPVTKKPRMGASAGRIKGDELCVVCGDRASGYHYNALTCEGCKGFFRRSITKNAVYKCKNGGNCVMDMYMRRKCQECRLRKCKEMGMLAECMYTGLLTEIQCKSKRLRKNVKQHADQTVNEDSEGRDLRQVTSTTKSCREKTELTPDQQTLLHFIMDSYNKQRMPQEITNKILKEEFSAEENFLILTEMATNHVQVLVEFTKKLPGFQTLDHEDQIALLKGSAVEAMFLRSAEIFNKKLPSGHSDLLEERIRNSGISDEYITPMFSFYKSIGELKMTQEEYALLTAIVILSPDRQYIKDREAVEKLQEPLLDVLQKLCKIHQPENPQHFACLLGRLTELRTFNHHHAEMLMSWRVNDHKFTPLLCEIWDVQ

With `CC(O)(CS(=O)(=O)c1ccc(F)cc1)C(=O)Nc1ccc(C#N)c(C(F)(F)F)c1` (centres undefined), the compound was called inactive in [1], in assay [4] and in [5]. In addition, the Potency result in assay [2], in assay [3], in assay [6], in [7] and in assay [8] was “inactive” throughout.
Turning to `Cc1cccc(C)c1NC(=O)CN1CCCC1=O`, the result in assay [1], in [4] and in assay [5] was inactive. Besides, the Potency entry in [3], in assay [6], in assay [7] and in [8] was “inactive” in each case.
For `c1ccc(C2CC2)c(OCC2=NCCN2)c1`, the activation in assay [9] is 0.562% (inactive). Further, the Potency result in [10], in assay [12], in assay [2], in [3], in assay [6] and in assay [7] was “inactive” in each case. The Potency entry in [8] is “inactive”. In assay [10], the viability change turned out to be 5.58%. The result in assay [1], in assay [11], in assay [4], in assay [5] and in assay [13] was inactive.
Consider `CC(=O)[C@H]1CC[C@H]2[C@@H]3CC[C@H]4C[C@](C)(O)CC[C@]4(C)[C@H]3CC[C@]12C`, for which the compound was called inactive in assay [1], in assay [4] and in [5]. Besides, the Potency entry in assay [2], in assay [3], in [6], in [7] and in assay [8] was “inactive” in each case.
Turning to `O=C1NCN(c2ccccc2)C12CCN(CC1COc3ccccc3O1)CC2` (centres undefined), the activation in assay [9] was 0.562% (inactive). The call in [1], in assay [11], in assay [4] and in [5] was inactive. Also, the Potency result in assay [12], in assay [2], in assay [3], in assay [6], in assay [7] and in [8] was “inactive” each time.
Regarding `CCC1(C2=NCCN2)Cc2ccccc2O1` (centres undefined), the activation in [9] is 0.812% (inactive). Also, the outcome in assay [1], in assay [11], in [4] and in [5] was inactive. Further, the Potency result in [12], in assay [2], in assay [3], in assay [6], in assay [7] and in [8] was “inactive” throughout.
For the compound `CC[C@@H](CO)NC(=O)[C@@H]1C=C2c3cccc4c3c(cn4C)C[C@H]2N(C)C1`, the result in [1], in assay [4] and in assay [5] was inactive. The Potency entry in assay [3], in assay [6] and in assay [8] was “inactive” in each case.
On to `COc1ccc(C(CN(C)C)C2(O)CCCCC2)cc1` (centres undefined), for which the compound was classed as inactive in [1], in assay [4] and in assay [5]. Besides, the Potency result in assay [2], in assay [3], in assay [6], in assay [7] and in assay [8] was “inactive” in each case.
Turning to `Cc1cccc(C)c1NC1=NCCCS1`, the activation in assay [9] is 0.688% (inactive). For the same compound, the compound was called inactive in assay [1], in [11], in [4] and in [5]. The Potency entry in assay [12], in assay [2], in assay [3], in assay [6], in [7] and in [8] was “inactive” in each case.
Regarding `O=c1[nH]c2ccccc2n1CCCN1CCC(n2c(=O)[nH]c3cc(Cl)ccc32)CC1`, the call in assay [1], in [11], in assay [4] and in assay [5] was inactive. In addition, the Potency entry in assay [12], in assay [2], in assay [3] and in [6] was “inactive” each time.
On to `Clc1cccc(N2CCNCC2)c1`, for which the compound was called inactive in assay [11] and in assay [13]. For the same compound, the Potency result in [12] is “inactive”.
As for `COc1cc2c(c(OC)c1OC)-c1ccc(OC)c(=O)cc1[C@@H](NC(C)=O)CC2`, in [12], the Potency was 0.058 µM (active). The outcome in [14] was inactive. For the same compound, the activation in assay [15] is -2.29% (inactive); in assay [16], -3.94% (inactive) and -2.86% (inactive).
In the case of `Cc1cc2c(C(C)C)c(O)c(O)c(C=O)c2c(O)c1-c1c(C)cc2c(C(C)C)c(O)c(O)c(C=O)c2c1O`, the Potency in assay [2] was 9.53 µM (active); in assay [7], 10 µM (active); in assay [8], 7.08 µM (active).
Take `O=c1c(O)c(-c2ccc(O)c(O)c2)oc2cc(O)cc(O)c12`: in assay [3], the Potency is 7.57 µM (active).
On to `NNCCc1ccccc1`, for which the outcome in assay [5] was inactive.
Same read-out and setting: in the case of `Cn1ccc2cc3c(cc21)CCN3C(=O)Nc1cccnc1` it was “inactive”; in that of `C[C@H]1c2cccc(O)c2C(O)=C2C(=O)[C@]3(O)C(O)=C(C(N)=O)C(=O)[C@@H](N(C)C)[C@@H]3[C@@H](O)[C@@H]21`, “inactive”.
The same measure, in the same setting: in the case of `Nc1nc(N)c2nc(-c3ccccc3)c(N)nc2n1` it was “inactive”; in that of `COc1cc2nc(N3CCN(C(=O)C4CCCO4)CC3)nc(N)c2cc1OC` (centres undefined), “inactive”.
On the same count and under the same terms, to `CCCN1C[C@H](CSC)C[C@@H]2c3cccc4[nH]cc(c34)C[C@H]21` belongs “inactive”; to `COC(=O)C1=C(C)NC(C)=C(C(=O)OCCN(C)Cc2ccccc2)C1c1cccc([N+](=O)[O-])c1` (centres undefined), “inactive”; to `O=C1CCC(N2C(=O)c3ccccc3C2=O)C(=O)N1` (centres undefined), “inactive”.
For `Cc1cccc(C)c1OCC(C)N` (centres undefined), the call in assay [5] was inactive.
With `Nc1nc2c(ncn2COC(CO)CO)c(=O)[nH]1`, in assay [5], the outcome was inactive.
For the compound `CCCC(CCC)C(=O)O`, in assay [5], the outcome was inactive.
Still for that read-out and setting: to `CNC1(C)C2CCC(C2)C1(C)C` (centres undefined) belongs “inactive”; to `CN(C)CC/C=C1\c2ccccc2COc2ccccc21`, “inactive”; to `NC(=O)NO`, “inactive”.
With `CN(C)C(=O)C(CCN1CCC(O)(c2ccc(Cl)cc2)CC1)(c1ccccc1)c1ccccc1`, the call in assay [5] was inactive.
Still for that read-out and setting: in the case of `CN(C)CCC=C1c2ccccc2C=Cc2ccccc21` it was “inactive”; in that of `CCCCc1oc2ccccc2c1C(=O)c1cc(I)c(OCCN(CC)CC)c(I)c1`, “inactive”; in that of `CN(C)[C@@H]1C(=O)C(C(N)=O)=C(O)[C@@]2(O)C(=O)C3=C(O)c4c(O)ccc(Cl)c4[C@@H](O)[C@H]3C[C@@H]12`, “inactive”.
The same measure, in the same setting: to `CC1=NS(=O)(=O)c2cc(Cl)ccc2N1` belongs “inactive”; to `CC12CC3CC(C)(C1)CC(N)(C3)C2`, “inactive”.
On the same count and under the same terms, in the case of `O=C1N=C(O)CN1/N=C/c1ccc(-c2ccc([N+](=O)[O-])cc2)o1` it was “inactive”.
